From PubChem BioAssay (Tox21) come the findings set out here.

Structures are written as SMILES. “And” between values parts separate entries of the source, which are not always exact repeats. Equal values may be shown once. Records with an inconclusive call do not appear. Where a call stands in place of a potency, no number is given. The source made the active and inactive calls. The call rests on the fitted dose curve; in most records, active means well fitted activation curve with a large enough effect in the repeat runs; inconclusive means weak or mixed curves; inactive means flat fitted curve, though single readings scatter.
Potency means the concentration at half of the fitted maximal effect.

A short description of the experiment: Caspase-3/7 induction in HepG2 cells by small molecules, qHTS assay (AID 1346978). Further: nearly all actives have a fitted effect of over 15% in size. Conditions: HepG2 caspase-3/7 activation, Caspase-Glo luminescence, 17 h; series mostly up to 92.4 µM; caspase activation: at the top concentration. An excerpt: National Center for Advancing Translational Sciences [NCATS] NIH Chemical Genomics Center [NCGC] U.S. Environmental Protection Agency [EPA] National Institutes of Environmental Health Sciences [NIEHS] National Toxicology Program [NTP] Assay overview: Apoptosis is a process of programmed cell death and plays a central role in the development of multicellular organisms. It is a highly regulated process and induces cell death by activating caspases, which are the members of cysteine aspartic acid-specific protease (caspase) family. Caspases involved in apoptosis are classified by their mechanism of action as initiator caspases (caspase-2, -8, -9 and -10) and executioner caspases (caspase-3, -6, and -7). Inhibition of apoptosis results in number of cancers, autoimmune diseases, inflammatory diseases and viral infection. To identify small molecule compounds that induce apoptosis, a homogeneous, luminescent Caspase-Glo 3/7 assay was used. Wild type HepG2 cells were used to screen Tox21 libraries for identifying caspase-3/7 activity inducers.
Assay Protocol Summary: HepG2 cells were dispensed at 2,000 per well in 5uL of culture medium into white solid bottom 1536-well plates (Corning Life Sciences, Corning, NY) using a Multidrop Combi (Thermo Scientific, Waltham, MA) dispenser. The assay plates were incubated at 37 C and 5% CO2 for 5hr, and then 23nL of compounds dissolved in DMSO and positive control were transferred using a Pintool station (Wako, San Diego, CA). The assay plates were incubated at 37C and 5% CO2 for 17hr. For caspase-3/7 activity read, 4uL of Caspase-Glo 3/7 reagent (Promega Corporation, Madison, WI) was added to each well of the assay plates using Flying Reagent Dispenser (FRD, Aurora Discovery, San Diego, CA) and incubated the assay plates at room temperature for 30min. The luminescence signal was quantified using a ViewLux plate reader (Perkin Elmer, Shelton, CT).
(In qHTS, concentration-response curves come from the screen itself.)
For `Nc1ccncc1`, the Potency result is “inactive”.
With `CC(O)CCO` (stereo not given), the Potency result is “inactive”.
Still for that read-out and setting: the value for `c1ccc(P(c2ccccc2)c2ccccc2)cc1` was “inactive”.
As to `CCOc1cc(Oc2ccc(C(F)(F)F)cc2Cl)ccc1[N+](=O)[O-]`, the Potency entry was “inactive”.
Still for that read-out and setting: the value for `c1ccc(N=Nc2ccccc2)cc1` was “inactive”; that for `NC(=S)Nc1ccccc1` was “inactive”.
Same read-out and setting: the same measure for `COC(=O)c1sccc1S(=O)(=O)NC(=O)Nc1nc(C)nc(OC)n1`: “inactive”.
The same measure, in the same setting: the same measure for `CCCCCCCCOC(=O)c1ccccc1C(=O)OCCCCCCCC`: “inactive”; for `CNC(=O)Oc1cccc2c1OC(C)(C)O2`: “inactive”.
With `COc1ccc(C=O)cc1`, the Potency entry was “inactive”.
On the same count and under the same terms, the value for `c1nc[nH]n1` was “inactive”.
In the case of `C=CCN(CC=C)C(=O)C(Cl)Cl`, the Potency result is “inactive”.
As to `Cc1cccc(N)c1N`, the Potency result is “inactive”.
On the same count and under the same terms, the same measure for `Cc1ccc(N)c(N)c1`: “inactive”; for `CCCCCCOC(=O)c1ccccc1C(=O)OCCCCCC`: “inactive”; for `Oc1c(Cl)c(Cl)c(Cl)c(Cl)c1Cl`: “inactive”.
Same read-out and setting: the same measure for `c1ccc(NNc2ccccc2)cc1`: “inactive”; for `Cc1ccccc1[N+](=O)[O-]`: “inactive”; for `Nc1ccc(-c2ccccc2)cc1`: “inactive”.
Still for that read-out and setting: the same measure for `S=C1NCCN1`: “inactive”; for `O=C(NC(=O)c1c(F)cccc1F)Nc1ccc(Cl)cc1`: “inactive”; for `CCCCC(CC)COC(=O)Cl` (stereo not given): “inactive”.
As to `Nc1ccc(Cl)cc1N`, the Potency is 22.6 µM (active) and 8.89 µM (active).
Consider `CCc1cccc(CC)c1N(COC)C(=O)CCl`, for which the Potency entry was “inactive”.
On the same count and under the same terms, the value for `C[C@]12CCC(=O)C[C@@H]1CC[C@@H]1[C@@H]2CC[C@]2(C)[C@@H](O)CC[C@@H]12` was “inactive”; that for `NNC(=S)NN` was “inactive”.
For `CCN(N=O)C(N)=O`, the Potency result is “inactive”.
Still for that read-out and setting: the same measure for `CC(C)C(=O)OCC(C)(C)C(OC(=O)C(C)C)C(C)C` (stereo not given): “inactive”; for `CC(C)NC(C)C`: “inactive”.
Still for that read-out and setting: the value for `O=C(O)C(F)(F)C(F)(F)C(F)(F)C(F)(F)C(F)(F)C(F)(F)C(F)(F)F` was “inactive”; that for `O=[N+]([O-])c1c(Cl)c(Cl)c(Cl)c(Cl)c1Cl` was “inactive”; that for `CCCCOCCOP(=O)(OCCOCCCC)OCCOCCCC` was “inactive”.
As to `N#CC(Br)Br`, the Potency result is “inactive”.
For the compound `CCC(=O)O[C@H]1CC[C@H]2[C@@H]3CCC4=CC(=O)CC[C@]4(C)[C@H]3CC[C@]12C`, the “caspase activation” value was -0.29% [at 42.5 µM] (inactive).
As to `CCC(C)c1ccc(O)cc1` (stereo not given), the Potency entry was “inactive”.
Still for that read-out and setting: the same measure for `COc1ccc(C(CN(C)C)C2(O)CCCCC2)cc1` (stereo not given): “inactive”.
Consider `CCN(CC)C(=O)/C(Cl)=C(\C)OP(=O)(OC)OC`, for which the Potency entry is “inactive”.
On the same count and under the same terms, the same measure for `O=S(=O)(Oc1ccc(Cl)cc1)c1ccc(Cl)cc1`: “inactive”.
Same read-out and setting: the same measure for `CCOc1cc(C=O)ccc1O`: “inactive”; for `O=Cc1ccco1`: “inactive”.
